High-throughput results as filed in PubChem.
Only some compounds are listed: those with a hit (about 14% of all), similar ones and a draw of the others.
USP10 block – human USP10 deubiquitinase inhibition | Q14694 | purified USP10, Ub-rhodamine fluorescence, 60 min | inhibition, % at 20 µM | 47,000 tested, 1.1% active | AID 1645856
USP28 block – inhibitors of human USP28 deubiquitinase; inhibition, % at 25 µM; AID 1645857; Q96RU2; purified USP28, Ub-rhodamine cleavage fluorescence, 30 min; 47,000 tested, 3% active
USP30 block – blocks human USP30 ubiquitin-rhodamine cleavage; inhibition, % at 25 µM; purified USP30, Ub-rhodamine cleavage fluorescence; AID 1645860; 47,000 tested, 5.3% active
USP17 block – inhibitors of human USP17 deubiquitinase. purified USP17, Ub-rhodamine cleavage fluorescence, 3 h. inhibition, % at 50 µM. 47,000 tested, 6.5% active. AID 1645855
USP8 inh – inhibitors of human USP8 deubiquitinase. inhibition, % at 20 µM. 47,000 tested, 4.2% active. purified USP8, Ub-rhodamine cleavage fluorescence, 30 min
Target sequence (P40818 whole entry, looked up): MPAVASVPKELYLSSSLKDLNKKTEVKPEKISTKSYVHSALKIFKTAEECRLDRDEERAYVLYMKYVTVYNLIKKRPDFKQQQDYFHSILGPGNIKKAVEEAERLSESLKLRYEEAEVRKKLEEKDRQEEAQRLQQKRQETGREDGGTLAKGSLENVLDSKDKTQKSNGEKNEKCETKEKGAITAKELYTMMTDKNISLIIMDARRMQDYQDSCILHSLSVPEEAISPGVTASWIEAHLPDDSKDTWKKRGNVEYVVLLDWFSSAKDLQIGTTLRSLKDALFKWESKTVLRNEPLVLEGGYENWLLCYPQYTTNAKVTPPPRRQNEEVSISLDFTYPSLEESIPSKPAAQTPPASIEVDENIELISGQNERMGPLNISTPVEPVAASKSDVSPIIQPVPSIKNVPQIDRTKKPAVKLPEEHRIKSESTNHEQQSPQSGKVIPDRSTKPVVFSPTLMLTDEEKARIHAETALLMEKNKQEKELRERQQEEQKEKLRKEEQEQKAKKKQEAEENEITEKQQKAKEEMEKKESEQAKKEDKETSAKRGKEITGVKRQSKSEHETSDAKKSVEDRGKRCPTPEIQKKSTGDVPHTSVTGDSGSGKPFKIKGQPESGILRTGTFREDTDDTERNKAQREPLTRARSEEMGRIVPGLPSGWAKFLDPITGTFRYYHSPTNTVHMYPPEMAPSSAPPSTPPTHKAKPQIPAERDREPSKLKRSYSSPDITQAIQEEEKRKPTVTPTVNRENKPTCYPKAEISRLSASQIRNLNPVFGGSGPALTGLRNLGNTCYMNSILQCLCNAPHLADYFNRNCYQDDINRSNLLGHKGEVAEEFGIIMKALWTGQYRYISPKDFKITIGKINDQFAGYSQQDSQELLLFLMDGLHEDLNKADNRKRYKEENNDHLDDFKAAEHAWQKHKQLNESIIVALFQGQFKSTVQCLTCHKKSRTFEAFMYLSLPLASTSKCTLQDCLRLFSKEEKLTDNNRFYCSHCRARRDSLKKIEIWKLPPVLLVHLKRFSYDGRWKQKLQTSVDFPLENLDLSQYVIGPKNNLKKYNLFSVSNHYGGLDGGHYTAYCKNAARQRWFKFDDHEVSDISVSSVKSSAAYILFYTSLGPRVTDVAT
A number is an active result; . = inactive; / = not tested or not shown. Rule as the data show it: active = inhibition above about 30%; inactive = the rest.

SMILES | USP10 block | USP28 block | USP30 block | USP17 block | USP8 inh
COc1cc2c(=O)n(CC3CCCO3)c(=O)n(CC(=O)Nc3ccc4c(c3)OCCO4)c2cc1OC (centres undefined) | . | . | 38.0 | 49.1 | .
CC1OC2CC(=O)OC2C2=C1C(=O)c1c(O)cccc1C2=O (centres undefined) | . | 56 | . | 94 | .
O=C(NC1CCCCC1)NC(CO)c1ccccc1 (centres undefined) | . | . | . | . | .
N#Cc1c2n(c(=O)n(CC(=O)N(Cc3ccccc3F)C3CC3)c1=O)CCC2 | . | . | . | . | .
O=c1[nH]c(C2CCN(S(=O)(=O)c3ccc(S(=O)(=O)NC4CCCCC4)cc3)CC2)nc2c1nnn2Cc1ccc(F)cc1 | 36 | 44 | 40 | 47 | 36
COc1cc(NC(=O)N2CCCC(CN3CCc4ccccc4C3)C2)cc(OC)c1OC (centres undefined) | . | . | . | . | .
COc1ccc(C(=O)CSc2ccc3nnc(CCNC(=O)c4ccc(OC)cc4)n3n2)cc1 | . | . | 42.5 | 58.8 | .
CN(Cc1ccccc1)S(=O)(=O)c1ccc(C(=O)Nc2ccc3c(c2)OCO3)cc1 | . | . | . | . | .
CCN(CCCNC(=O)c1ccc(Cn2c(=O)[nH]c3ccccc3c2=O)cc1)c1ccccc1 | . | . | . | 59 | .
O=C(CCc1nc2sc3c(c2c(=O)[nH]1)CCCCC3)NCc1ccc2c(c1)OCO2 | . | . | . | . | .
CCOc1ncccc1C(=O)NC1CCCc2ccccc21 (centres undefined) | . | . | 32 | . | .
Cc1ccccc1C(=O)N1CCN(CCNC(=O)C(=O)Nc2ccc(Cl)cc2)CC1 | . | . | 42.4 | . | .
CN(C1CCCCC1)S(=O)(=O)N1CCCC(C(=O)N2CCN(c3ncccn3)CC2)C1 (centres undefined) | . | . | . | . | .
CC(C)NS(=O)(=O)c1ccc(OCC(=O)N2CCC(Cc3ccccc3)CC2)cc1 | . | 79 | 32 | . | .
CCc1oc2cc(O)ccc2c(=O)c1-c1ccc2c(c1)OCCO2 | . | 36 | . | . | .
Cc1cccc(C)c1NC(=O)C(C)n1c(C)nc2onc(C)c2c1=O (centres undefined) | . | . | 43 | / | .
Cc1ccc(CCNC(=O)CSc2nnc(-c3ccncc3)o2)cc1 | . | . | . | . | .
NC(=O)c1ccc(N2CCN(c3ccccc3O)CC2)c([N+](=O)[O-])c1 | . | . | . | 32 | .
Cc1ccc2nc(NC(=O)/C=C/c3ccc4c(c3)OCO4)sc2c1 | . | . | . | . | 36.2
O=C1COc2nc3cc4c(cc3cc2CN1C1CCCC1)OCO4 | . | . | . | . | .
COc1ccc(-n2nnc(C(=O)NCCc3ccccc3)c2C2CC2)cc1 | . | . | . | . | .
CC(=O)c1sc(NCc2ccc(C)cc2)nc1C | . | 49.6 | . | . | .
CSc1nc2nc(C)c(C/C=C/c3ccccc3)c(=O)n2[nH]1 | . | . | 39.5 | / | .
O=C1CC(C(=O)Nc2ccccc2F)n2nc(-c3ccccc3)cc2N1 (centres undefined) | . | 56 | . | 78 | 39
Cc1ccc(NC(=O)c2cnc3c(c2)c(=O)n(C)c(=O)n3C)cc1 | . | . | . | 62 | .
SMILES | USP10 block | USP28 block | USP30 block | USP17 block | USP8 inh
CC(C)COc1ccc(C(=O)N/C(=C/c2ccc3c(c2)OCO3)C(=O)O)cc1 | . | . | 36.5 | / | .
Cc1ncc(-c2ccccn2)c(-c2ccc(CNC(=O)CCN3CCOCC3)cc2)n1 | . | . | . | . | .
Nc1ncc(-c2ccccc2)c(C2CCCCN2C(=O)C2CCC2)n1 (centres undefined) | . | . | . | . | .
N#Cc1ccc(Cl)cc1NC(=O)CN1C(=O)c2ccccc2S1(=O)=O | . | . | . | . | .
COc1ccc(NC(=O)Nc2ccc(CCc3nc4ccccc4[nH]3)cc2)c(OC)c1 | . | . | 76 | 59 | .
CC(C)NS(=O)(=O)c1ccc(CCC(=O)Nc2ccc3c(c2)OCCO3)cc1 | . | 82 | . | . | .
O=C(O)c1cccc(Nc2c(-c3cccc(O)c3)nc3cnccn23)c1 | . | . | . | . | .
Cc1nc(-c2ccccc2)sc1C(=O)CSc1cccc(Cl)c1Cl | . | . | 36.2 | . | .
COc1ccc(-c2cc(C(=O)Nc3cccc(F)c3)c3ccccc3n2)cc1 | . | . | . | . | .
CC(C)Cc1ccc(CC(=O)N2CCC(C3(C)NC(=O)NC3=O)CC2)cc1 (centres undefined) | . | . | . | . | .
CCN1c2ccc(S(=O)(=O)N3CCOCC3)cc2N(Cc2c(F)cccc2F)C1C (centres undefined) | . | . | . | . | .
O=C(COc1ccc([N+](=O)[O-])cc1Cl)c1ccc2c(c1)OCCO2 | . | . | . | . | .
CCc1cnc(N2CCC3(CCCN(c4ncccn4)C3)C2)nc1 (centres undefined) | . | / | / | . | .
CN1CCN(C(=O)C2CCN(c3nnc(N4CCCCC4=O)s3)CC2)CC1 | . | . | . | . | .
CCOC(=O)c1nc(Nc2ccc(OC)c(Cl)c2)c2ccccc2n1 | . | . | 49 | 74 | .
CC1CC(=O)Nc2cc(S(=O)(=O)Nc3cccc(F)c3)ccc2S1 (centres undefined) | . | . | 31.4 | . | .
O=C(CSc1ccc2nnc(-c3ccc(Cl)cc3)n2n1)c1ccccc1 | . | . | . | . | .
CCOc1cccc(-c2cc(C(=O)Nc3ccc4c(c3)OCO4)c3ccccc3n2)c1 | . | . | . | . | 36
N#Cc1ccc(NC(=O)N2CCC(c3nc4c(nnn4Cc4ccc(F)cc4)c(=O)[nH]3)CC2)cc1 | . | . | 30 | 30 | .
CNC(=O)[C@@H]1CN2CCN(C(=O)Nc3ccccc3)C[C@@H]2[C@H]1c1ccccc1 | . | . | . | . | .
O=C(COc1ccc2ccccc2c1)Nc1cccc2ccccc12 | . | . | 46.3 | 64.8 | 35.6
CCc1nnc(C(=O)Nc2ccc(C(=O)NCc3ccc(OC(C)C)cc3)cc2)s1 | 38 | . | . | . | .
CCCCCCCCCCCCCCCc1cc(O)cc(O)c1 | 30 | . | . | 30 | .
COc1cccc(-n2cc(C(=O)N3CCCC3)nn2)c1 | . | . | . | . | .
N#Cc1ccc(Sc2ccccc2)c(NC(=O)c2ccc(F)cc2)c1 | . | . | 31 | . | .
CC1(C)C(O)CCC2(C)C1CCC1(C)C2C(=O)C=C2[C@@H]3C[C@@](C)(C(=O)O)CCC3(C)CC[C@]21C (some centres undefined) | . | . | 49 | 46 | .
O=C(NC1CCCC1)C(c1ccc(Cl)cc1)N(Cc1ccccc1F)C(=O)c1ccco1 (centres undefined) | . | . | 36.9 | . | .
CCOC(=O)c1ccc(NC(=O)Nc2nnc(CC(=O)N3CCCCC3)s2)cc1 | . | . | . | / | .
COc1ccc(-n2ccc(=O)c(-c3nc(-c4ccccc4F)no3)n2)cc1OC | . | 62.8 | . | . | 45.1
